# Most compounds without a hit are left out; they make up all but 3.7% or so of the library.
# TIM10 inh: inhibits growth of TIM10 yeast strain; actives 1.4% (n = 330,000); S. cerevisiae TIM10 strain growth, BacTiter-Glo luminescence, 24 h; inhibition, % at 10 µM;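 active means inhibition of 40% or more at the single tested concentration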;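 further: wild-type TIM10 isogenic control strain grown at permissive 25 °C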
# Rce1 inh: blocks yeast Ras-converting enzyme; Q03530; yeast membranes, quenched prenylated peptide cleavage fluorescence; calls only; actives 0.27% (n = 290,000); AID 2563;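 active means fall in fluorescence gain of 50% or more versus controls, with final raw signal at or below 3038400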;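 further: plate controls were neutral control wells for no effect and wells lacking membranes for full effect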
# Target sequence (Q03530 whole entry, looked up): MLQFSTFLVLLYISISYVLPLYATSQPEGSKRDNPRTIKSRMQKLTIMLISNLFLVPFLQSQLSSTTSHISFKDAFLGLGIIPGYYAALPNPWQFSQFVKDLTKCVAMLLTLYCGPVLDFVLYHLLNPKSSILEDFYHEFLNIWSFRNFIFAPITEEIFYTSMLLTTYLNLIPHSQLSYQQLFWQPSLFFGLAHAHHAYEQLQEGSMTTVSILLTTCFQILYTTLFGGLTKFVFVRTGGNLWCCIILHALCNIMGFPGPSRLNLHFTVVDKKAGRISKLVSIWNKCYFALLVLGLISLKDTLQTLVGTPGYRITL
# tim23-1 inh: growth inhibitors of tim23-1 mutant yeast; S. cerevisiae tim23-1 growth, BacTiter-Glo luminescence, 24 h; inhibition, % at 20 µM; actives 1.3% (n = 330,000); AID 463212;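 active means growth inhibition of the mutant yeast at or above 50%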;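 further: temperature-sensitive mutant grown at 25 °C; plate controls were DMSO-treated mutant yeast for no effect and medium wells lacking yeast for full effect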
# tim10-1 inh: growth inhibitors of tim10-1 mutant yeast; S. cerevisiae tim10-1 ts strain growth, BacTiter-Glo, 24 h; inhibition, % at 20 µM; actives 2.2% (n = 330,000);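 active means inhibition of at least 40%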;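 further: mutant grown at 25 °C; 0% = DMSO wells with yeast and 100% = wells holding no yeast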
# PfHsp90 yeast 2: reduces growth (ATP signal) of yeast expressing P. falciparum Hsp90. actives 0.32% (n = 310,000). inhibition, % at 9.4 µM. S. cerevisiae expressing PfHsp90, BacTiter-Glo ATP, 48 h; yeast lacking PDR1 and PDR3 efflux regulators;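 active means every replicate shows inhibition above about 80%, whatever the replicate mean, limit read from the data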;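 further: 0% = DMSO neutral controls and 100% = 20 µM radicicol positive controls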
# tim10-1 confirm: confirmation of tim10-1 mutant yeast growth inhibitors | shares compounds with tim10-1 inh | S. cerevisiae tim10-1 ts strain growth, BacTiter-Glo, 24 h | inhibition, % at 20 µM | actives 56% (n = 7,400);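 active means inhibition of yeast growth at or above a set limit in either of two repeat tests at 20 µM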;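 further: tim10-1 mutant grown at permissive 25 °C to find synthetic lethal compounds; 0% = DMSO yeast wells and 100% = medium wells without yeast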
# TIM10 conf: confirmation of TIM10 yeast growth inhibitors. inhibition, % at 10 µM. shares compounds with TIM10 inh. S. cerevisiae tim10 strain growth, BacTiter-Glo luminescence, 24 h. actives 63% (n = 4,600). AID 463215;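 active means inhibition of yeast growth at or above a set limit in either of two replicates at 10 µM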;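 further: this counterscreen used the strain with wild-type TIM10; 0% = yeast with DMSO and 100% = medium wells lacking yeast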
# * hit, by the source's call; i = inactive; nt = no result shown.
SMILES,TIM10 inh,Rce1 inh,tim23-1 inh,tim10-1 inh,PfHsp90 yeast 2,tim10-1 confirm,TIM10 conf
CCOC(=O)c1sc(Nc2ccc(C)cc2C)nc1C,63*,i,4,48*,5,28,40*
O=C(CCS(=O)(=O)c1ccccc1)N(CCCN1CCOCC1)c1nc2ccccc2s1,53*,i,42,48*,26,31,64*
Cc1ccc(S(=O)(=O)N2CCN(S(=O)(=O)c3c(C)n[nH]c3C)CC2)cc1C,-5,nt,2,-10,2,nt,nt
CCN(CC)c1ncnc2c1nnn2C,nt,nt,nt,nt,-8,nt,nt
CN(C)Cc1nc2c(c(=O)[nH]1)C1(CCCCC1)Cc1ccccc1-2,44*,i,22,49*,-8,38*,38*
COc1cc(C(=O)Oc2ccc3ccc(O)cc3c2)cc(OC)c1OC,42*,i,44,47*,-21,32*,39*
COCCn1c(SCC(=O)NC2CCCC(C)C2C)nc2ccccc2c1=O (configuration not stated),-20,nt,7,4,nt,nt,nt
COc1ccc(NS(=O)(=O)c2ccc(N3C(=O)CCC3=O)cc2)cc1,-9,i,-4,10,12,nt,nt
CCCN(C(=O)COc1ccc(Cl)cc1Cl)c1c(N)n(Cc2ccccc2)c(=O)[nH]c1=O,4,i,5,-1,-38,nt,nt
COc1ccc(OC)c2sc(N(CCN(C)C)C(=O)c3ccc4ccccc4c3)nc12,23,i,14,30,28,nt,nt
N#CCCN(C(=O)COC(=O)c1cc(=O)[nH]c2ccccc12)c1ccccc1,-3,nt,9,3,-12,nt,nt
CC(C)CN(C(=O)CCC(=O)OCC(=O)NCCc1ccccc1)c1c(N)n(CC(C)C)c(=O)[nH]c1=O,4,i,3,6,6,nt,nt
Cc1cc(C)nc(SCc2nnc(SCC(=O)NCc3ccco3)n2-c2ccccc2)n1,-2,i,16,13,63,nt,nt
Cc1ccc(/C(N)=N/OC(=O)c2ccco2)cc1,52*,i,38,46*,nt,34*,37*
O=C(c1ccc(-c2ccc([N+](=O)[O-])cc2)o1)N1CCCCC1,40*,i,33,54*,15,46*,25
Cc1c(OC(=O)CNC(=O)OC(C)(C)C)ccc2c3c(c(=O)oc12)CCC3,45*,i,41,49*,4,39*,47*
COc1ccc(-c2ccccc2[C@H]2[C@@H]3C=CC[C@@H](C)[C@@H]3C(=O)N2Cc2ccccc2)cc1,9,nt,47,24,10,nt,nt
Cc1ccc(C)c(N2CCN(C(=O)c3ccc4nc(N5CCOCC5)sc4c3)CC2)c1,25,i,29,25,-5,nt,nt
COc1ccc2c(c1OC)C(=O)N1N=C(c3ccc(Br)cc3)CC21 (configuration not stated),40*,i,40,48*,21,40*,-3
COc1cccc(N2C(C(C)=O)=NN(c3ccccc3)C2c2ccc(N3CCOCC3)cc2)c1 (configuration not stated),42*,i,30,48*,0,32*,-10
Clc1ccc2c(c1)c1cc(Cl)ccc1n2CN1CCOCC1,51*,i,-12,63*,nt,39*,59*
Cc1cc(C)nc(Sc2ccc(C=O)cc2[N+](=O)[O-])n1,11,i,15,19,-30,nt,nt
CN1C(=O)[C@@H]2[C@H](C1=O)[C@@H]1C(=O)Nc3ccccc3C(=O)N1[C@@H]2c1cccc(Br)c1,6,i,6,2,12,nt,nt
CCOC(=O)c1cnc2c(ccc3ccccc32)c1NCCN(C)C,77*,i,39,55*,-7,50*,50*
COCCn1c(SCC(=O)Nc2c(C)n(C)n(-c3ccccc3)c2=O)nnc1-c1ccncc1,7,nt,-15,-4,-12,nt,nt
Cc1ccc(C)c(NC(=O)c2ccc3c(=O)n4c(nc3c2)CCC4)c1,5,nt,18,3,nt,nt,nt
